The structures appear in SMILES notation. Records with an inconclusive call do not appear. Values without a mark were called inactive. Calls of active or inactive are those of the source. The call rests on the fitted dose curve; in most records, active means well fitted curve in the direction sought with a large enough effect; inconclusive means small, poorly fitted or top-dose-only effect, or another doubt; inactive means no such curve, though single readings can be large; an effect the other way counts as inactive or inconclusive.

Assay [1] deals with Rap guanine nucleotide exchange factor 3 (Homo sapiens) (UniProt O95398). The assay can be described thus: Confirmatory qHTS for antagonist of cAMP-regulated guanine nucleotide exchange factor 3 (EPAC1) (AID 1645880). Further: nearly all actives have a fitted effect of over 55% in size. Further: potency means the concentration at half of the fitted maximal effect.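 On activity, negative = inhibition: plate controls were DMSO only for no effect and full effect of the ATA control for full effect.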 The conditions noted are these: EPAC1 Rap1B-BODIPY-GDP exchange, fluorescence; activity, negative = inhibition: at 115 µM (top of the series). The procedure, abridged: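 Released BODIPY-GDP fluoresces less than Rap1-bound BODIPY-GDP; the signal is followed at 480/540 nm at 5-min intervals over 30 min, after 5 min at room temperature. Reactions contain 100 nM EPAC1, 250 nM RAP1B-BODIPY-GDP and 50 uM GDP; results are normalized to ATA and DMSO.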
In general terms: Quantitative high-throughput screening tests each substance at several concentrations.

The target is the same in assay [2]. The assay is described as follows: Confirmatory qHTS for agonist of cAMP-regulated guanine nucleotide exchange factor 3 (EPAC1) (AID 1645881).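 Further: EPAC1 catalysed release of BODIPY-GDP from Rap1B seen as fluorescence loss; 100% = effect of cAMP agonist control; nearly all actives have a fitted effect of over 75% in size.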 The conditions noted are these: EPAC1 Rap1B BODIPY-GDP exchange fluorescence; series mostly up to 154 µM.
Assay [3] deals with Rap guanine nucleotide exchange factor 4 (Homo sapiens) (UniProt Q8WZA2). The assay is described as follows: Confirmatory qHTS for agonist of cAMP-regulated guanine nucleotide exchange factor 4 (EPAC2) (AID 1645884).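 Further: nucleotide exchange releases bodipy-GDP from Rap1 and this lowers its fluorescence; nearly all actives have a fitted effect of over 65% in size.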 Further: potency means the concentration at half of the fitted maximal effect. On activation: on the % scale 0 is the no-effect control and ±100 the full control effect. The settings on record: EPAC2 GEF activity, Rap1B-BODIPY-GDP fluorescence; series mostly up to 154 µM.
The target of assay [4] is Rap guanine nucleotide exchange factor 3 (Homo sapiens) (UniProt O95398). The assay can be described thus: Counterscreen qHTS for antagonist of cAMP-regulated guanine nucleotide exchange factor 3 (EPAC1) (AID 1645888). Further: % of control where 0% means no effect. The conditions noted are these: Rap1B-BODIPY-GDP nucleotide exchange, fluorescence; series mostly up to 154 µM. In outline: (§1)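 Measured: fluorescence of BODIPY-GDP bound to Rap1B, which falls as exchange proceeds. Conditions include 50 uM competing GDP, 5 and 30 min reads, and a later cAMP challenge for antagonist detection.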
Background: Counterscreens check selectivity or assay interference.

Assay [5] has the same target. The assay is described as follows: Counterscreen qHTS for agonist of cAMP-regulated guanine nucleotide exchange factor 3 (EPAC1) (AID 1645889). Further: % of control where 0% means no effect; nearly all actives have a fitted effect of over 40% in size. The settings on record: EPAC1 Rap1B-BODIPY-GDP exchange, fluorescence; series mostly up to 154 µM. In outline:
as §1

Rap guanine nucleotide exchange factor 3 (Homo sapiens), sequence (O95398 whole entry, looked up): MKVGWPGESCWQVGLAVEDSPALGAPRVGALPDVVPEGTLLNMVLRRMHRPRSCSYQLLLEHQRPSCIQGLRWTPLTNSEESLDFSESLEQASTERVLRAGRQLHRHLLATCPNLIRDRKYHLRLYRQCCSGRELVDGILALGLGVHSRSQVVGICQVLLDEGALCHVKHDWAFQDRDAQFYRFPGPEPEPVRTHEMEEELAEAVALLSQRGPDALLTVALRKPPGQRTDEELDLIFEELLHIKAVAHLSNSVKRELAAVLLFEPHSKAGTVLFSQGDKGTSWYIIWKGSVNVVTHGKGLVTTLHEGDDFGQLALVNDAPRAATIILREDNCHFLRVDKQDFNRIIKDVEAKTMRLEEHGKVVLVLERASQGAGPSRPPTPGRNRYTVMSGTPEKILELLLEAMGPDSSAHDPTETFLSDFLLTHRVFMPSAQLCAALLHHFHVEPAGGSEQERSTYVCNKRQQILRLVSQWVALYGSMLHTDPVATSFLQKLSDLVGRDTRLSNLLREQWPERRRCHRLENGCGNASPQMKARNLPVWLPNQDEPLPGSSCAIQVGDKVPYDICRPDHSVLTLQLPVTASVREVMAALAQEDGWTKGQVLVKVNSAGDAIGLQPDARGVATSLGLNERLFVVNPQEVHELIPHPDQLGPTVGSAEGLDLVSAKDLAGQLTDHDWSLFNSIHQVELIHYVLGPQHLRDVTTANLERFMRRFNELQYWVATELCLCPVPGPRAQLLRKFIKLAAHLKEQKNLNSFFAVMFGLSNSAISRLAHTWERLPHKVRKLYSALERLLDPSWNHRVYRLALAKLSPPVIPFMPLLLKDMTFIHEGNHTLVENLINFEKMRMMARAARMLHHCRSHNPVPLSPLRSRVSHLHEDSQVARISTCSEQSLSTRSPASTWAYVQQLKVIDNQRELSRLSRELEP
Rap guanine nucleotide exchange factor 4 (Homo sapiens), sequence (Q8WZA2 whole entry, looked up): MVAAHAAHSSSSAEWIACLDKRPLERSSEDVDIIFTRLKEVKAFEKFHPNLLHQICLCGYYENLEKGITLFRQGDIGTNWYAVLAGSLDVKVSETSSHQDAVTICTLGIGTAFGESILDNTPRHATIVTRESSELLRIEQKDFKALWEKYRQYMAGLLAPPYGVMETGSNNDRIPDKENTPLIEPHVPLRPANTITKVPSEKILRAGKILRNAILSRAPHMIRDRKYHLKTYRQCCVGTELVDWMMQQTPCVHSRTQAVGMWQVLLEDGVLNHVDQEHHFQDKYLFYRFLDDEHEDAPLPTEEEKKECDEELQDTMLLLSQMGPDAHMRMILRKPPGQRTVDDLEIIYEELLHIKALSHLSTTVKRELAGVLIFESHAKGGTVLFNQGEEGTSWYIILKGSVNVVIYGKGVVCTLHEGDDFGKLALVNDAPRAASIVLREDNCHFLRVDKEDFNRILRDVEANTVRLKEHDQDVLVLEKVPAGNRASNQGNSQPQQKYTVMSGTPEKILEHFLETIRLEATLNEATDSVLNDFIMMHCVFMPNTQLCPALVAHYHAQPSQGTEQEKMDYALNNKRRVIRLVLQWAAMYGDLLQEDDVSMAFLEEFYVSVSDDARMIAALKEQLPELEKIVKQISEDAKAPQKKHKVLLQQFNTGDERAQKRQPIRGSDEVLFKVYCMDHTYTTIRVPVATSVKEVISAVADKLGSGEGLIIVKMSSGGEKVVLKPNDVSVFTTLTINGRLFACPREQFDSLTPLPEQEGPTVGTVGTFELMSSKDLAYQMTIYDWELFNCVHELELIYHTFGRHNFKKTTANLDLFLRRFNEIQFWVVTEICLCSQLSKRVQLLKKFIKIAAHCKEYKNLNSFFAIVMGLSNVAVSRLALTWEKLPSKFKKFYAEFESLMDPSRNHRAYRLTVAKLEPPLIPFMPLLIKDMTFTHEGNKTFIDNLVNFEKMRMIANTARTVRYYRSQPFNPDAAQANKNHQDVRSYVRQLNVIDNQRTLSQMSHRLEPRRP

Turning to `Cc1cccc(C)c1OCC(=O)Nc1ccccc1N1CCCCC1`, the Potency entry in assay [1], in assay [2], in assay [3], in assay [4] and in assay [5] was “inactive” each time.

Regarding `O=C(c1ccccc1)c1cccc(C(=O)c2ccccc2)c1`, the Potency entry in assay [1], in assay [2], in assay [3], in assay [4] and in assay [5] was “inactive” throughout.

Turning to `C=CCn1c(Cc2ccccc2)nc2c(cnn2-c2ccccc2)c1=O`, the Potency entry in assay [1], in assay [2], in assay [3], in assay [4] and in assay [5] was “inactive” throughout.

As for `COc1ccccc1CN(C(=O)CNC(=O)c1ccco1)C(C(=O)NCC1CCCO1)c1ccc(OC)c(OC)c1` (stereo not given), the Potency entry in assay [1], in assay [2], in assay [3], in assay [4] and in assay [5] was “inactive” each time.

With `Cc1ccc(S(=O)(=O)NCc2ccccc2)cc1C(=O)N1CCCC(C(F)(F)F)C1` (stereo not given), the Potency entry in assay [1], in assay [2], in assay [3], in assay [4] and in assay [5] was “inactive” in each case.

With `Cc1ccc2nc(N3C(=O)C(O)=C(C(=O)c4ccc(C)o4)C3c3ccc(O)cc3)sc2c1` (stereo not given), the Potency in assay [1] is 37.9 µM (active). Besides, the Potency entry in assay [2], in assay [3], in assay [4] and in assay [5] was “inactive” throughout.

In the case of `O=C1C=CC(=O)c2c(O)c(N3CCN(CCO)CC3)c(Cl)c(O)c21`, the Potency in assay [1] was 37.9 µM (active). Moreover, the Potency entry in assay [2], in assay [3], in assay [4] and in assay [5] was “inactive” each time.

Consider `CC(C)CSC1=NSC2=NC(=O)/C(=C\c3coc4ccccc4c3=O)C(=N)N12`, for which the Potency entry in assay [1], in assay [2], in assay [4] and in assay [5] was “inactive” in each case. Besides, in assay [3], the Potency was 112 µM (active).

For the compound `CCCN(C(=O)COC(=O)COc1c(C)cccc1C)c1c(N)n(Cc2ccccc2)c(=O)[nH]c1=O`, the Potency result in assay [1], in assay [2], in assay [3], in assay [4] and in assay [5] was “inactive” each time.

With `Cc1ccc(C)c(Cn2cnc3ccccc3c2=O)c1`, the Potency entry in assay [1], in assay [2], in assay [3], in assay [4] and in assay [5] was “inactive” throughout.

On to `COc1ccc(OC)c(NC2c3ccccc3C(=O)N2c2cccnc2)c1` (stereo not given), for which the Potency result in assay [1], in assay [2], in assay [3], in assay [4] and in assay [5] was “inactive” in each case.

Turning to `COc1ccc(-n2nnnc2C(c2ccccc2OC(F)(F)F)N2CCN(C/C=C/c3ccccc3)CC2)cc1` (stereo not given), the Potency result in assay [1], in assay [2], in assay [3], in assay [4] and in assay [5] was “inactive” in each case.

`CC(=O)c1cc(C#N)c(N(C)Cc2ccccc2)nc1C`: the Potency entry in assay [1] and in assay [2] was “inactive” in each case. In addition, the activation in assay [3] is 0.456% [at 17.1 µM, percent relative to cAMP agonist control]; in assay [5], 0.131% [at 30.8 µM]. The activity change, negative = inhibition in assay [4] is -7.5% [at 30.8 µM].

Turning to `CCOC(=O)c1cc2c(ccn2C)n1Cc1ccccc1Cl`, the Potency entry in assay [1], in assay [2], in assay [3], in assay [4] and in assay [5] was “inactive” throughout.

For the compound `CCOc1ccc(C(=O)Nc2c(C(=O)Nc3ccccc3F)oc3ccccc23)cc1OCC`, the Potency result in assay [1], in assay [2], in assay [3], in assay [4] and in assay [5] was “inactive” in each case.

For the compound `COc1ccc(S(=O)(=O)Nc2cccc(C)c2C)c2cccnc12`, the Potency entry in assay [1], in assay [2], in assay [3], in assay [4] and in assay [5] was “inactive” throughout.

With `Cc1ccc(/C=C2\S/C(=N/S(=O)(=O)c3cccs3)NC2=O)cc1`, the Potency in assay [1] is 67.5 µM (active). For the same compound, the Potency entry in assay [2], in assay [3], in assay [4] and in assay [5] was “inactive” throughout.

On to `CCOC(=O)C1CCCCN1Cc1cccc(Oc2ccccc2)c1` (stereo not given), for which the Potency entry in assay [1] and in assay [2] was “inactive” in each case. Further, the activation is 6.17% [at 17.1 µM, percent relative to cAMP agonist control] in assay [3] and 29% [at 30.8 µM] in assay [5]. The activity change, negative = inhibition in assay [4] is -24.9% [at 30.8 µM].

For `COc1ccc(-c2csc(NC(=O)c3ccc(C(C)(C)C)cc3)c2C(=O)O)cc1`, in assay [1], the Potency was 37.9 µM (active). Moreover, the Potency result in assay [2], in assay [3], in assay [4] and in assay [5] was “inactive” in each case.

With `COc1ccccc1C1CC(=O)Oc2cc(C)cc(C)c21` (stereo not given), the Potency result in assay [1] and in assay [2] was “inactive” throughout. Moreover, the activation was 3.14% [at 17.1 µM, percent relative to cAMP agonist control] in assay [3] and 7.71% [at 30.8 µM] in assay [5]. Also, the activity change, negative = inhibition in assay [4] was -8.23% [at 30.8 µM].

Take `CCC(C)(C)C1CCc2c(sc(NC(=O)c3ccccc3C(=O)O)c2C#N)C1` (stereo not given): in assay [1], the Potency was 75.7 µM (active). Further, the Potency result in assay [2], in assay [3], in assay [4] and in assay [5] was “inactive” throughout.

Consider `O=C(c1ccc(CN2CCc3ccccc3C2)cc1)N1CCCCC1`, for which the Potency result in assay [1], in assay [2], in assay [3], in assay [4] and in assay [5] was “inactive” throughout.

Consider `O=C(c1ccc(-c2ccccc2Cl)o1)N1CCC1`, for which the Potency entry in assay [1] and in assay [2] was “inactive” each time. Besides, the activation in assay [3] is 0.137% [at 17.1 µM, percent relative to cAMP agonist control]; in assay [5] it was 3.77% [at 30.8 µM]. The activity change, negative = inhibition in assay [4] is -16.6% [at 30.8 µM].

Source of the values: PubChem BioAssay (NCATS).
